This note sets out measurements from PubChem BioAssay (NCI).

Each structure is given as a SMILES string. This is part of a sample that, as a whole, favours compounds with a hit. Of some 83,000 tested, about 20% had one in any assay.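 Cell lines were cultured in 96-well plates, exposed to a single compound concentration, and assessed for percent growth 48 hours later.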 Values without a mark were called inactive. The source made the active and inactive calls. How the source made its calls: active means growth percent below 10; inactive means the rest.

What all share (assay): NCI-60 one-dose screen, 48 h (100 = growth as untreated, 0 = no growth, -100 = all killed)
The test system of experiment [1] is A549/ATCC NSCLC. The following applies: 10 µM unless noted.
For experiment [2], the system named is K-562 leukemia. The following applies: 10 µM unless noted.
For experiment [3], the system named is SF-295 CNS. The following applies: 10 µM unless noted.
The test system of experiment [4] is SF-539 CNS. The following applies: 10 µM unless noted.
Experiment [5] relates to UACC-257 melanoma. The following applies: 10 µM unless noted.
Experiment [6] concerns HCT-15 colon. The following applies: 10 µM.
For experiment [7], the system named is HT29 colon. The following applies: 10 µM unless noted.
Experiment [8] relates to SNB-75 CNS. The following applies: 10 µM unless noted.
Experiment [9] concerns PC-3 prostate. The following applies: 10 µM unless noted.
Experiment [10] deals with SK-MEL-2 melanoma. The following applies: 10 µM unless noted.
Experiment [11] has as its system ACHN renal. The following applies: 10 µM unless noted.
In experiment [12] the test system is A498 renal. The following applies: 10 µM unless noted.
Experiment [13] relates to HL-60(TB) leukemia. The following applies: 10 µM unless noted.
In experiment [14] the test system is OVCAR-8 ovarian. The following applies: 10 µM unless noted.
The subject of experiment [15] is OVCAR-4 ovarian. The following applies: 10 µM unless noted.
Experiment [16] deals with IGROV1 ovarian. The following applies: 10 µM.
Experiment [17] relates to HS 578T breast. The following applies: 10 µM unless noted.
Experiment [18] concerns T-47D breast. The following applies: 10 µM unless noted.
For experiment [19], the system named is HCC-2998 colon. The following applies: 10 µM unless noted.
Experiment [20] deals with SK-MEL-5 melanoma. The following applies: 10 µM unless noted.

`O=C(O)c1[nH]c(=O)[nH]c(=O)c1F`: the growth was 90.1% in experiment [1]; 107% in experiment [2]; 89.2% in experiment [3]; 82.5% in [4]; 103% in experiment [5]; 93.6% in experiment [6]. Besides, the growth was 106% in experiment [7]; 99% in [8]; 95.6% in experiment [9]; 110% in experiment [10]; 77% in [11]; 82.5% in experiment [12]. Also, the growth was 117% in experiment [13]; 81.7% in experiment [14]; 112% in experiment [15]; 95.1% in experiment [16]; 123% in experiment [17]; 104% in experiment [18]. Further, the growth in [19] is 64.9%.
`CN(C)P1(N(C)C)=NP(N(C)C)(N(C)C)=NP(N(C)C)(N(C)C)=N1`: the growth was 99.3% in experiment [1]; 102% in [2]; 101% in experiment [3]; 104% in experiment [4]; 93.6% in experiment [5]; 101% in experiment [6]. In addition, the growth is 104% in experiment [7]; 90.3% in [8]; 90% in experiment [9]; 107% in experiment [20]; 98.2% in experiment [10]; 97.2% in experiment [11]. For the same molecule, the growth in experiment [12] is 108%; in [13] it was 100%; in experiment [14] it was 96.1%; in experiment [15] it was 95%; in experiment [16] it was 95.4%; in experiment [17], 114%. Further, the growth in experiment [18] is 103%; in experiment [19] it was 111%.
On to `C/C(=C\c1cc(C(F)(F)F)n(-c2ccc(N)cc2)n1)[C@@H]1C[C@@H]2O[C@]2(C)CCC[C@H](C)[C@H](O)[C@@H](C)C(=O)C(C)(C)[C@@H](O)CC(=O)O1`, for which the growth in experiment [1] is 1.71% (active); in [2] it was 6.37% (active); in experiment [3], 2.01% (active); in experiment [4] it was -18.5% (active); in experiment [5], 26.6%; in experiment [6], 9.88% (active). Besides, the growth in experiment [8] was -16.2% (active); in [9], 9.42% (active); in experiment [11] it was 31.9%; in [12], -0.114% (active); in experiment [13] it was 0.265% (active); in [14] it was 0.138% (active). The growth in experiment [15] was 44.7%; in experiment [16] it was 31.1%; in [17], -11.5% (active); in [18], 12.8%; in experiment [19], 8.18% (active).
As for `CCOC(=O)/C=C(\C)Nc1ccc(N/C(C)=C/C(=O)OCC)c2c1Oc1ccccc1O2`, the growth in experiment [1] is 106%; in [2] it was 81.7%; in [3], 99.4%; in experiment [4], 105%; in experiment [5] it was 109%; in [6] it was 100%. For the same molecule, the growth was 112% in [7]; 103% in experiment [8]; 103% in experiment [9]; 79.9% in [20]; 100% in experiment [10]; 104% in [11]. In addition, the growth in experiment [12] is 102%; in experiment [13] it was 63.4%; in [14], 96.7%; in experiment [15] it was 114%; in experiment [17] it was 87.3%; in experiment [18], 103%. For the same molecule, in experiment [19], the growth is 120%.
Take `COC(=O)C[Se]C(=O)c1ccccc1OC(C)=O`: the growth was 33.7% in experiment [1]; 79% in [2]; 53.3% in [3]; 75.1% in experiment [4]; 59.7% in [5]; 46.4% in experiment [6]. Also, the growth in [7] was 33.2%; in experiment [9], 77.7%; in experiment [20], 90.6%; in [10] it was 87.4%; in experiment [11], 72%; in experiment [13], -4.01% (active). Moreover, the growth is 45.4% in experiment [14]; 54.4% in [15]; 52% in experiment [16]; 66.1% in experiment [17]; 84.5% in experiment [18]; 62.1% in experiment [19].
`Oc1ccc(O)c2c1C1(Cl)C(Cl)=C(Cl)C2(Cl)C1(Cl)Cl`: the growth is 46.1% in experiment [1]; 27.5% in experiment [2]; 21.7% in experiment [3]; 68.2% in experiment [4]; 46.6% in experiment [5]; 45.3% in experiment [6]. Besides, the growth in experiment [7] was 66.4%; in [8], 31.6%; in experiment [9], 42.4%; in experiment [20], 42.3%; in [10], 31.3%; in [11] it was 48.2%. The growth is 34.9% in [12]; 31% in experiment [13]; 74% in [14]; 54.1% in [15]; 38.3% in [16]; 55.6% in experiment [17]. Besides, in experiment [18], the growth was 19.4%.
Regarding `CCOCC1(CCc2ccccc2)C(=O)NC(=S)NC1=O`, the growth is 97.8% in experiment [1]; 105% in experiment [2]; 111% in [3]; 99.9% in experiment [4]; 94.5% in experiment [5]; 107% in experiment [6]. The growth was 108% in experiment [7]; 100% in experiment [8]; 104% in [9]; 111% in experiment [20]; 103% in experiment [10]; 108% in [11]. Also, the growth in experiment [12] was 96.9%; in experiment [13] it was 99.4%; in experiment [14], 107%; in experiment [15] it was 120%; in experiment [16] it was 107%; in experiment [17], 106%. Moreover, the growth in experiment [18] is 99.3%.
Turning to `O=C1NC2(CCNCC2)Nc2ccccc21`, the growth in [1] is 69.1%; in [3] it was 107%; in experiment [4], 114%; in experiment [5], 85.7%; in experiment [6] it was 113%; in experiment [7], 98.2%. In addition, the growth in experiment [8] is 82.8%; in [9], 88.5%; in experiment [20] it was 114%; in experiment [10], 98.1%; in experiment [11], 110%; in experiment [12], 95.5%. Moreover, the growth in [13] is 95.6%; in [14], 84.4%; in experiment [15], 116%; in experiment [16], 113%; in experiment [17] it was 102%; in [18], 109%. In addition, the growth in experiment [19] was 103%.
